Results filed as inconclusive are left out. Values without a mark were called inactive. Calls come from the whole dose curve; as a rule, active = well fitted cell-killing curve with a large enough effect; inconclusive = small, poorly fitted or top-dose-only effect; inactive = no such curve, though single readings can be large or run the other way.
experiment: qHTS of pediatric cancer cell lines to identify multiple opportunities for drug repurposing: Primary screen for Rh41 cells (AID 1347108); settings: Rh41 rhabdomyosarcoma viability, CellTiter-Glo luminescence, 48 h; series mostly up to 46 µM; activity change, negative = cytotoxic: at the top concentration;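 note: luminescence drop marks cytotoxic hits; nearly all actives have a fitted effect of over 70% in size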
Summary of the method: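 Quantitative HTS format: each compound titrated (MIPE 11 points from 0.78 nM, NPC 8 points from 0.59 nM) onto cells plated 5 hours earlier. After 48 h at 37 degrees C, CellTiter-Glo luminescence was recorded.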

Row | Compound | activity change, negative = cytotoxic
1 | Cc1cc(C)c(NC(=O)CN(CC(=O)O)CC(=O)O)c(C)c1Br | 23.4%
2 | CCOC(=O)c1cccnc1 | 36.5%
3 | COc1cc(O)cc(O)c1 | 20.1%
4 | O=C(O)[C@@H]1[C@H]2C[C@H]3c4[nH]c5ccccc5c4CCN3C[C@@H]2CC[C@@H]1O | 25.4%
5 | CC(C)NC[C@@H](O)COc1ccc(CC(N)=O)cc1 | 34.4%
6 | Cc1cc(NC(=O)C2=C(O)c3ccccc3S(=O)(=O)N2C)no1 | 4.77%
7 | CCCOC(=O)c1ccc(N)cc1 | 28.3%
8 | CC(=O)Nc1cccc(O)c1 | 10.4%
9 | CCc1nnc(NS(=O)(=O)c2ccc(N)cc2)s1 | 13.1%
10 | COc1cc(C(=O)NCCCCCC(=O)O)cc(OC)c1OC | 11.5%
11 | CC(=O)SC[C@@H](Cc1ccccc1)C(=O)NCC(=O)OCc1ccccc1 | 23.4%
12 | NCC1CCC(C(=O)Oc2ccc(CCC(=O)O)cc2)CC1 (stereo unspecified) | 18.6%
13 | CN[C@@H]1[C@H](O)[C@H](NC)[C@H]2O[C@@]3(O)C(=O)C[C@@H](C)O[C@H]3O[C@@H]2[C@H]1O | 25.1%
14 | CC[N+](C)(CC)CCOC(=O)C1c2ccccc2Oc2ccccc21 | 14.9%
15 | O=C(NCN1CCOCC1)c1cnccn1 | 9.63%
16 | O=C(O)c1cc(=O)c2ccccc2o1 | 23.1%
17 | COc1ccc(-c2cc(=O)c3c(O)cc(O[C@@H]4O[C@H](CO[C@@H]5O[C@@H](C)[C@H](O)[C@@H](O)[C@H]5O)[C@@H](O)[C@H](O)[C@H]4O)cc3o2)cc1O | 28.2%
18 | CN1CC(=O)NC1=N | 25.2%

Row | Compound | activity change, negative = cytotoxic
19 | CC(=O)OCC(=O)[C@@]1(O)CC[C@H]2[C@@H]3CCC4=CC(=O)C=C[C@]4(C)[C@@]3(F)[C@@H](O)C[C@@]21C | 15.5%
20 | NS(=O)(=O)c1ccc(C(=O)O)cc1 | 25.1%
21 | CCN(CC)S(=O)(=O)c1ccc(C(=O)O)cc1 | 8.91%
22 | O=C(O)CNC(=O)c1ccccc1I | 12.5%
23 | O=C(Cn1ccnc1[N+](=O)[O-])NCc1ccccc1 | 11.4%
24 | CN1C(C)(C)CCCC1(C)C | 11.4%
25 | C[n+]1ccccc1/C=N/O | 20%
26 | NC(=O)CC[C@@H](N)C(=O)O | 13.2%
27 | Cc1cccc(C)c1NC(=O)CC12CCCN1CCC2 | 17.9%
28 | NS(=O)(=O)c1cc(C2(O)NC(=O)c3ccccc32)ccc1Cl (stereo unspecified) | 22.2%
29 | O=C(/C=C/c1ccc(O)c(O)c1)O[C@@H]1C[C@@](OC(=O)/C=C/c2ccc(O)c(O)c2)(C(=O)O)C[C@@H](O)[C@@H]1O | 25.6%
30 | C=CCNC(N)=S | 28.6%
31 | COc1nccnc1NS(=O)(=O)c1ccc(N)cc1 | 11.9%
32 | CN[C@@H]1[C@@H](O)[C@@H](O[C@@H]2[C@H](O)[C@H](O[C@H]3OC(CN)=CC[C@H]3N)[C@@H](N)C[C@H]2N)OCC1(C)O (stereo partly specified) | 29%
33 | CO[C@@]1(NC(=O)C(C(=O)O)c2ccc(O)cc2)C(=O)N2C(C(=O)O)=C(CSc3nnnn3C)CO[C@@H]21 (stereo partly specified) | 32.4%
34 | O=C(O)c1ccccc1C(=O)Nc1ccc(S(=O)(=O)Nc2nccs2)cc1 | -3.48%
35 | CN1C(=O)CC(c2ccccc2)C1=O (stereo unspecified) | 4.91%
36 | CCCCCCCCCCOc1cc2c(=O)c(C(=O)OCC)c[nH]c2cc1OCC | 18.9% [at 4.84 µM]

Source: PubChem BioAssay (NCATS)
